Compound activity deposited in PubChem by National Center for Advancing Translational Sciences (NCATS).
TDP1 inh – blocks human tyrosyl-DNA phosphodiesterase 1 | recombinant TDP1, AlphaScreen DNA substrate cleavage | Q9NUW8 | hit rate 0.28% among 350,000 | Potency, µM (series often up to 130 µM), hits mostly inhibitors | AID 485290; further: nearly all actives have a fitted effect of over 40% in size
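Here, a 5' biotin and 3' phosphotyrosine-FITC DNA oligonucleotide reports Tdp1 activity: intact substrate bridges AlphaScreen beads, while cleavage leaves a 3' phosphate and drops signal. All incubations at room temperature.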
TDP1 cell noCPT – qHTS for Inhibitors of human tyrosyl-DNA phosphodiesterase 1 (TDP1): qHTS in cells in absence of CPT | hit rate 15% among 420,000 | DT40 Tdp1-/- hTDP1 cells, no CPT, ATP luminescence, 48 h | Potency, µM (titrated, usually from 46.2 µM), usual class: inhibitors | AID 686978, 2013; further: nearly all actives have a fitted effect of over 55% in size
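DT40 Tdp1-/-;hTDP1 cells, no CPT (DMSO vehicle only), 400 cells/well; compounds pin-transferred; ≥48 hr, 37 °C; CellTiter-Glo 30 min RT dark, luminescence read.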
TDP1 cell CPT – growth inhibition of DT40 Tdp1-/-;hTDP1 cells with camptothecin (screen for TDP1 inhibitors); hit rate 12% among 420,000; Potency, µM (doses to about 46.2 µM), actives largely listed as inhibitors; AID 686979; chicken DT40 Tdp1-/-;hTDP1 cells + 20 nM CPT, ATP luminescence, 48 h; further: nearly all actives have a fitted effect of over 55% in size
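Chicken DT40 Tdp1-/- cells complemented with human TDP1, 400 cells/well, exposed to compounds plus 20 nM camptothecin for at least 48 h at 37 C; viability read as ATP content by CellTiter-Glo luminescence.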
ClpP mod – qHTS Assay for Activators of ClpP. ATP-dependent Clp protease proteolytic subunit (Bacillus subtilis (strain 168)), P80244. purified B. subtilis ClpP, FRET peptide cleavage, 20 min. Potency, µM (highest dose often 57.5 µM). hit rate 1.9% among 340,000. AID 651965, 2013; active means well fitted falling curve with a large enough effect; inconclusive means small, poorly fitted or top-dose-only effect; inactive means no such curve, though single readings can be large or run the other way; further: the source files actives as falling curves though it sought activators and does not explain the sign; nearly all actives have a fitted effect of over 65% in size
Target sequence (P80244 whole entry, looked up): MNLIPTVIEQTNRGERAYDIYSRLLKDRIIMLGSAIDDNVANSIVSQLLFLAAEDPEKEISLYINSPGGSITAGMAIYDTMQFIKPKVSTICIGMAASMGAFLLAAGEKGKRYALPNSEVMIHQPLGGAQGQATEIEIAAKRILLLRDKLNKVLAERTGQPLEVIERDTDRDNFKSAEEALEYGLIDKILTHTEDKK
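FRET quenching reversal measured ClpP activation: 10 microg/mL B. subtilis ClpP at pH 8 with the FRET-FV decapeptide, read at 430 nm after 320 nm excitation. The 20-min minus 0-min signal was scaled between DMSO/no-enzyme wells and ADEP (5.8 microM final).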
Of the large screens only hits and unclear results are named; the others gave an inactive call. In the library only some 17% were active in any assay of this set; here they are far more common. Unless noted, the call rests on the fitted dose curve; in most records, active means well fitted curve in the direction sought with a large enough effect; inconclusive means small, poorly fitted or top-dose-only effect, or another doubt; inactive means no such curve, though single readings can be large; an effect the other way counts as inactive or inconclusive.

COc1ccccc1NC(=S)NCCc1c[nH]c2ccccc12	TDP1 cell noCPT 18µM, TDP1 cell CPT 15µM
Cc1ccc2cc(C)c(SCC(=O)Nc3cc(C)on3)nc2c1	none (no result: TDP1 inh)
COc1cc2[nH]c(=O)n(CCCCCC(=O)NCCCN3CCC(C)CC3)c(=O)c2cc1OC	ClpP mod 16µM
Cc1ccc2cccc(SCC(=O)NCc3ccco3)c2n1	ClpP mod 14µM
Nc1ccc2cc3[nH]c4cc(N)ccc4c3nc2c1	TDP1 cell noCPT 2.3µM, TDP1 cell CPT 2.9µM (no result: TDP1 inh)
CCOC(=O)C1(C)CCCN1C(=O)c1ccccc1OC (stereo unspecified)	none (no result: TDP1 inh)
CCOc1ccccc1NC(=O)CN(c1cc(C)cc(C)c1)S(=O)(=O)c1c(C)nn(C)c1C	TDP1 cell noCPT 20.6µM, TDP1 cell CPT 20.6µM
O=C(N/N=C/c1cc(Br)ccc1O)C(=O)Nc1ccccc1OC(F)(F)C(F)F	TDP1 cell noCPT 2.8µM, TDP1 cell CPT 5µM
COc1ccccc1NC(=O)C1=C(C)Nc2nc(SCc3ccccc3F)nn2C1c1cccnc1 (stereo unspecified)	TDP1 cell noCPT 10µM, TDP1 cell CPT 15µM
Cc1ccc(S(=O)(=O)SCCCSS(=O)(=O)c2ccc(C)cc2)cc1	TDP1 cell noCPT 21µM, TDP1 cell CPT 18µM (no result: TDP1 inh)
Cc1c(NC(=S)Nc2ccc(Cl)cc2)c(=O)n(-c2ccccc2)n1C	none
COc1ccc(C(C(=O)NCCC(C)C)N(CCN2CCOCC2)C(=O)Cn2nnc3ccccc32)c(OC)c1 (stereo unspecified)	none (no result: ClpP mod)
NC(=O)C1CCCN(CC(O)COCc2ccc(Cl)cc2)C1 (stereo unspecified)	none (no result: TDP1 inh)
CC1(C(=O)NS(=O)(=O)c2ccccc2OC(F)(F)F)CCN1C(=O)c1ccco1 (stereo unspecified)	none (no result: TDP1 inh)
O=C(NCc1ccco1)c1ccc2c(c1)N(Cc1ccccc1)C(=O)c1ccccc1S2(=O)=O	TDP1 cell noCPT inconclusive, TDP1 cell CPT inconclusive
CC(=O)Nc1cc(C(C)C)c(O)c(C(C)C)c1	none
CC1CCC(C(C)C)C2=C1C(C#N)(C#N)C(C#N)(C#N)C(c1ccccc1)N2 (stereo unspecified)	TDP1 cell noCPT 18µM, TDP1 cell CPT inconclusive
CC1CCCN(C(=O)c2ccc(-c3ccccc3Cl)o2)C1 (stereo unspecified)	TDP1 cell noCPT inconclusive, TDP1 cell CPT 12µM (no result: ClpP mod)
CC(C)(C)c1ccc(NC(=O)Nc2ccc(OCC(=O)N3CCOCC3)cc2)cc1	none (no result: ClpP mod)
COc1ccc(CCN2C(=O)C3C4C=CC(C5CC45)C3C2=O)cc1OC (stereo unspecified)	none
CC(C)n1c(CN(C)Cc2ccccc2)nc2c1c(=O)n(C)c(=O)n2C	TDP1 cell noCPT 0.41µM, TDP1 cell CPT 0.73µM (no result: TDP1 inh, ClpP mod)
Cc1ccc(C)c(Cn2c3ccccc3c3cnn(CC(=O)NCC(C)c4ccccc4)c(=O)c32)c1 (stereo unspecified)	TDP1 cell noCPT 23µM, TDP1 cell CPT 13µM
COc1cc(NC(=O)c2cccs2)c(C(=O)OCC(=O)c2cc(C)n(-c3ccccc3)c2C)cc1OC	TDP1 cell noCPT 21µM, TDP1 cell CPT inconclusive, ClpP mod inconclusive
CCOc1ccc(C(=O)NCc2ccco2)cc1	TDP1 cell CPT inconclusive
Cc1cc(C)c(S(=O)(=O)Nc2cc(-c3cn4ccccc4n3)ccc2C)cc1C	TDP1 cell noCPT 21µM, TDP1 cell CPT 21µM
C[C@]12c3[nH]c4ccccc4c3CCN1C(=O)C(CC(=O)NCC13CC4CC(CC(C4)C1)C3)C[C@@H]2C(=O)N1CCCCC1 (stereo partly specified)	TDP1 cell noCPT 26µM, TDP1 cell CPT 21µM
O=C(CCc1ccc(S(=O)(=O)N2CCOCC2)cc1)Nc1ccc(F)cc1[N+](=O)[O-]	TDP1 cell CPT inconclusive, ClpP mod inconclusive
ClCc1nnc(-c2ccccc2)o1	TDP1 cell noCPT 26µM, TDP1 cell CPT inconclusive
CC(=O)Nc1nc2cc3c(cc2s1)OCO3	TDP1 cell noCPT 14.6µM, TDP1 cell CPT 23.1µM
Nc1nonc1-c1nc2ccccc2n1CC(=O)Nc1ccccc1C(=O)O	TDP1 cell noCPT inconclusive, TDP1 cell CPT inconclusive
O=C(Cc1ccccc1)NC1CC(=O)N(c2ccc3c(c2)OCCO3)C1 (stereo unspecified)	none
COCC1CCCCN1C(=O)C1CCN(c2nc(-c3ccccc3)nc3c2CCC3)CC1 (stereo unspecified)	TDP1 cell noCPT 15µM, TDP1 cell CPT 18µM
CN1CCN(C(=S)C(=O)Nc2ccc(Br)cc2)CC1	TDP1 cell noCPT inconclusive, TDP1 cell CPT 13µM (no result: ClpP mod)
COc1ccc(C(=O)N=c2sc3c(C)ccc(OC)c3n2C)cc1	TDP1 cell noCPT 4.1µM, TDP1 cell CPT 3.3µM
CCN(CC)C(=O)Cn1cc(C(=O)C(=O)N(C)C2CCN(C)CC2)c2ccccc21	none
Cc1cc(C)c(Nc2nn3c(=O)c4cc5c(cc4nc3s2)OCO5)c(C)c1	none
O=C(c1cc(-c2cccc(Cl)c2)on1)N1CCCCC1	none
CCCn1c(SCc2nc(-c3ccc(OC)c(OC)c3)no2)nnc1-c1ccccc1	TDP1 cell noCPT 18µM, TDP1 cell CPT inconclusive
Cc1ccc(NC(=O)c2cc3c(=O)[nH]c4ccccc4c3n2C)cc1F	TDP1 cell CPT inconclusive
Cc1ccc(C)c(Cn2c3ccccc3c3cnn(CC(=O)NC(C)c4ccccc4)c(=O)c32)c1 (stereo unspecified)	TDP1 cell noCPT 2.3µM, TDP1 cell CPT 2.9µM
CSc1nc(N(C)C)nc(N(C#N)CCOC(C)=O)n1	TDP1 cell noCPT inconclusive, TDP1 cell CPT inconclusive (no result: ClpP mod)
Cc1cc(=O)oc2cc(OCC(=O)N3CCC(C(N)=O)CC3)ccc12	none (no result: TDP1 inh)
Cc1ccc(-c2cc(C(=O)N3CCN(S(=O)(=O)c4ccc(Br)s4)CC3)[nH]n2)cc1C	TDP1 cell noCPT 13µM, TDP1 cell CPT 14.6µM
CCC1C(=O)NCCN1Cc1ccc2c(c1)CN(Cc1cccn1-c1ccc(Cl)cn1)CCO2 (stereo unspecified)	TDP1 cell noCPT inconclusive (no result: TDP1 inh, ClpP mod)
CC(=O)Nc1ccc(NC(=O)COC(=O)c2cc([N+](=O)[O-])ccc2N2CCOCC2)cc1	TDP1 cell noCPT inconclusive
CCOc1ccc(NC(=O)c2c(Nc3ccccc3C)sc(C(=O)c3ccccc3)c2N)cc1	TDP1 cell noCPT 12µM, TDP1 cell CPT inconclusive
COc1ccc(-c2[nH]ncc2CN2CCN(c3ccc(F)cc3)CC2)cc1	none
